Reference: PubChem BioAssay (EPA / NIEHS)
Activity calls are given as the source filed them. The calls were made as follows: active = hit-call score of the fitted dose curve at least 0.9, where 1 is the maximum; inactive = score below 0.9.

What was measured:
[1] = molecular target: Paired box protein Pax-6 (Homo sapiens) (UniProt P26367); experiment: ATG_Pax6_CIS: Attagene CIS-FACTORIAL HepG2 Assay for human Paired Box 6 (PAX6) (AID 2282956); conditions: HepG2 CIS-FACTORIAL PAX6 reporter transcription, RNA readout; actives raise or lower the signal
Summary of the method: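 Readout: reporter transcript fluorescence after RT-PCR and capillary electrophoresis. Cells: HepG2, transiently transfected with cis-regulated MRTUs. Exposure 24 h. Gain or loss of signal fitted bidirectionally relative to DMSO.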

[2] = ATG_PXRE_CIS: Attagene CIS-FACTORIAL HepG2 Assay for human Pregnane X Receptor Element (PXRE) (AID 2282957); conditions: HepG2 Attagene CIS-FACTORIAL PXRE reporter, mRNA; actives raise or lower the signal
Summary of the method: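 Fluorescent capillary electrophoresis of amplified reporter cDNA gave the signal, collected 24 h after dosing HepG2 cells that held transfected cis-element reporter constructs.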

[3] = ATG_PPRE_CIS: Attagene CIS-FACTORIAL HepG2 Assay for human Peroxisome Proliferator-activated Response Element (PPRE) (AID 2282958); conditions: HepG2 PPRE cis-element reporter, Attagene transcription factor profiling; actives raise or lower the signal
Summary of the method: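 PPRE activity in HepG2: transient cis-reporter transfection, 24 h compound incubation, reporter mRNA by RT-PCR and CE fluorescence; gain/loss fitted against DMSO.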

[4] = ATG_RORE_CIS: Attagene CIS-FACTORIAL HepG2 Assay for human RAR-related Orphan Receptor Element (RORE) (AID 2282959); conditions: HepG2 Attagene cis-factorial RORE reporter, mRNA; actives raise or lower the signal
Summary of the method: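 A 24-hour exposure of transfected HepG2 hepatoma cells precedes RNA isolation and reporter RT-PCR. Labeled products are digested with HpaI and resolved by capillary electrophoresis, with gain or loss of signal scored relative to DMSO.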

[5] = molecular target: Transcription factor Sp1 (Homo sapiens) (UniProt P08047); experiment: ATG_Sp1_CIS: Attagene CIS-FACTORIAL HepG2 Assay for human Specificity Protein 1 (Sp1) (AID 2282961); conditions: HepG2 Sp1 cis-reporter transcription, actives raise or lower the signal
Summary of the method: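 Liver-derived HepG2 cells, cis-element reporter library, 24 h treatment; RNA isolated, cDNA amplified with reporter-specific primers, FAM-labeled fragments sized on capillary analyzer. DMSO baseline, bidirectional curve fit.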

[6] = ATG_SREBP_CIS: Attagene CIS-FACTORIAL HepG2 Assay for human Sterol Regulatory Element Binding (SREBP) (AID 2282962); conditions: HepG2 Attagene cis-factorial SREBP reporter, mRNA; actives raise or lower the signal
Summary of the method: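 Readout: fluorescent reporter-transcript peaks resolved by capillary electrophoresis after RT-PCR. Cells were human HepG2 carrying transfected cis-promoter reporter constructs, dosed for 24 h. Gain or loss of signal was fitted against DMSO controls.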

[7] = molecular target: Signal transducer and activator of transcription 3 (Homo sapiens) (UniProt P40763); experiment: ATG_STAT3_CIS: Attagene CIS-FACTORIAL HepG2 Assay for human Signal Transducer and Activator of Transcription 3 (STAT3) (AID 2282963); conditions: HepG2, Attagene cis-factorial STAT3 reporter transcription; actives raise or lower the signal
Summary of the method: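 Readout: fluorescent reporter mRNA fragments resolved by capillary electrophoresis. Setup: HepG2 transfected with MRTUs reporting endogenous transcription-factor activity, dosed 24 h. Gain or loss of signal fitted bidirectionally against DMSO control.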

[8] = ATG_TCF_b_cat_CIS: Attagene CIS-FACTORIAL HepG2 Assay for human T-Cell-Factor with beta-catenin (TCF/b-cat) (AID 2282965); conditions: HepG2 TCF/beta-catenin cis-reporter transcription, actives raise or lower the signal
Summary of the method: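 HepG2 cells transiently transfected with cis-promoter-driven multiplexed reporter units; reporter mRNA measured 24 h after dosing by RT-PCR, FAM labelling, HpaI digestion and capillary electrophoresis. Bidirectional fitting relative to DMSO baseline.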

[9] = ATG_TA_CIS: Attagene CIS-FACTORIAL HepG2 Assay for human TA Basal Promoter (AID 2282964); conditions: HepG2 Attagene CIS-factorial TA basal promoter reporter; actives raise or lower the signal
Summary of the method: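 Multiplexed mRNA reporter assay, HepG2, 24 h. Reporter cDNA amplified, 6-FAM primer-extended, HpaI-cut, CE-sized; DMSO = negative control and baseline.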

[10] = ATG_Sox_CIS: Attagene CIS-FACTORIAL HepG2 Assay for human SRY-box transcription factor (SOX) (AID 2282960); conditions: HepG2 Attagene cis-factorial SOX reporter, mRNA; actives raise or lower the signal
Summary of the method: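 HepG2, cis reporter units, 24 h exposure. Reporter mRNA: RT-PCR → FAM labelling → HpaI → CE fluorescence. Bidirectional fit vs DMSO.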

Measured: AC50

Chain of Paired box protein Pax-6 (Homo sapiens) (P26367 whole entry, looked up): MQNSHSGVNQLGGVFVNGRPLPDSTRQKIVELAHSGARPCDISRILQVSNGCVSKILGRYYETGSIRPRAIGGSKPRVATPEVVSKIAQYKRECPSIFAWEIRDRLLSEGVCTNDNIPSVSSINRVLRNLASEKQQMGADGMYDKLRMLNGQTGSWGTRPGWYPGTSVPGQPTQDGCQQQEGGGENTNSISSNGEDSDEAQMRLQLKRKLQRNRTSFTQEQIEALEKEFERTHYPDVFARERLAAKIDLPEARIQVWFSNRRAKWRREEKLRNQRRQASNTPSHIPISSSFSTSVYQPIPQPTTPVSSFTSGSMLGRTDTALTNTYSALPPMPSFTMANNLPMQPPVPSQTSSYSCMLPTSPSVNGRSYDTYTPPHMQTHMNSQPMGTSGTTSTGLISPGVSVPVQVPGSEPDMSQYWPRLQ
Chain of Signal transducer and activator of transcription 3 (Homo sapiens) (P40763 whole entry, looked up, the tested form may be a part): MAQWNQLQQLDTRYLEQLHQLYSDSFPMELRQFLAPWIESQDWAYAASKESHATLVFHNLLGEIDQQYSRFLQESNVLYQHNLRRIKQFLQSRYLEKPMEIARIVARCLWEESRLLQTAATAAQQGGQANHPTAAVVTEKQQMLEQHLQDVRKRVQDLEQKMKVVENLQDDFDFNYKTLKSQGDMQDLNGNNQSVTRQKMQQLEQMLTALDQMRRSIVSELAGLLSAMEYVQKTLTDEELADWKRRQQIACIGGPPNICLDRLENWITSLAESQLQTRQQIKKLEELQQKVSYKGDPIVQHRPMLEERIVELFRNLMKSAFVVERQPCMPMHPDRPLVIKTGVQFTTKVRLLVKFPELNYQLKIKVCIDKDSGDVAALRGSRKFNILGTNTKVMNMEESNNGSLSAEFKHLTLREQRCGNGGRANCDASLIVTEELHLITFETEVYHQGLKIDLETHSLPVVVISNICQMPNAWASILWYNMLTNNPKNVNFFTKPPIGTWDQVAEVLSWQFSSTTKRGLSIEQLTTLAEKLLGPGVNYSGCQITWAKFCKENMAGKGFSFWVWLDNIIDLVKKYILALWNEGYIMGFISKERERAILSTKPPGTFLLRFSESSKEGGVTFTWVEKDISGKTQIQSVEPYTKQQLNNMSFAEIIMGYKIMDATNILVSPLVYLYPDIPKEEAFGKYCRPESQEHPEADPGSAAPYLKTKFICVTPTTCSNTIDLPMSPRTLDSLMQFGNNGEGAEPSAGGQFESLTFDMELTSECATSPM
Chain of Transcription factor Sp1 (Homo sapiens) (P08047 whole entry, looked up, the tested form may be a part): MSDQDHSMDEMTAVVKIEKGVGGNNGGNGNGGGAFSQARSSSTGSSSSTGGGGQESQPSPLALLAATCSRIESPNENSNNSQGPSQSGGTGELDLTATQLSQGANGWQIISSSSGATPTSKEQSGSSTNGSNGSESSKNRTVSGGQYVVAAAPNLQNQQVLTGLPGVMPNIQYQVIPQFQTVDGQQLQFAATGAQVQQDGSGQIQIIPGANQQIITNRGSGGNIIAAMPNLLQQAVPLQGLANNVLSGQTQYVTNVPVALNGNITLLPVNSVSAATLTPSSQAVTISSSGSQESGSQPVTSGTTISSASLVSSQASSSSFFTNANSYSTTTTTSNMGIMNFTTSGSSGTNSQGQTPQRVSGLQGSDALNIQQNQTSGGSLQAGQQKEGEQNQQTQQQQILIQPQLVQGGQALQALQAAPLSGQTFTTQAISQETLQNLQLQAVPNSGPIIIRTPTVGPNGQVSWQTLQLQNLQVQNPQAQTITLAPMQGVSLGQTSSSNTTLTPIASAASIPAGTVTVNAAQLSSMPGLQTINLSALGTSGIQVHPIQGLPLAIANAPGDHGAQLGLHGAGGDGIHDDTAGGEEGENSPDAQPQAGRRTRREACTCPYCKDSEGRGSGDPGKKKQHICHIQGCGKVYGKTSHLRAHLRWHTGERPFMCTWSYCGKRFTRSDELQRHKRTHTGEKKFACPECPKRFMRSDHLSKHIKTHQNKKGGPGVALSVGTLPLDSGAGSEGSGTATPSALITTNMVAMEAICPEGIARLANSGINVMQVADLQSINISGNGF

CC(=O)OC(C)C
active: [2] 100 µM
not listed: [9] | [10]
inactive: all other assays above

C=CC(=O)OCC(Br)CBr (stereo unspecified)
active: [1] 34.5 µM | [7] 121 µM | [8] 44.2 µM
not listed: [10]
inactive: all other assays above

CC/C=C\CCOC(=O)CCCCC
not listed: [4]
inactive: all other assays above

CC(C)(C)c1ccc(N)cc1
active: [2] 24.2 µM
not listed: [5]
inactive: all other assays above

O=c1[nH]nc(-c2ccc([N+](=O)[O-])o2)o1
not listed: [10]
inactive: all other assays above

NC(=O)c1ccccc1O
not listed: [5] | [10]
inactive: all other assays above

CCCCCCCCCCCCCCCC[n+]1ccccc1
active: [3] 8.82 µM
not listed: [5]
inactive: all other assays above

CC(=O)OCCC1CCCCC1
active: [2] 31.8 µM
not listed: [10]
inactive: all other assays above

CCCCCCC1(C)CCC(=O)O1 (stereo unspecified)
active: [2] 30.3 µM
not listed: [10]
inactive: all other assays above

CCCCCCCOC(=O)CCC
active: [2] 48 µM
not listed: [5]
inactive: all other assays above

O=C1CCCC(=O)O1
not listed: [5]
inactive: all other assays above

CCCNC(=O)NS(=O)(=O)c1ccc(Cl)cc1
not listed: [6]
inactive: all other assays above
